Measured values reported in article PMC9911399, “Two distinct binding modes provide the RNA-binding protein RbFox with extraordinary sequence specificity”.
Positions count from the first letter of the chain named. In all, about 16,000 sequences were measured (“ka relative to ugcaugu”: median about 0.096, highest 2% from about 0.35 on). The sample holds the highest values, similar sequences and a random draw of the others, so the mix is not that of the screen.

T1: RBFOX1 RRM RbFoxmut (Fox-RRM*) (Homo sapiens, UniProt Q9NWB1 109-208, R118D;E147R;N151S;E152T)
T1 sequence: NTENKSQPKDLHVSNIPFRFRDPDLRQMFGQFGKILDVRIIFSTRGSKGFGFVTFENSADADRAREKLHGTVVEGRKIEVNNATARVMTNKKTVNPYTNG

B1: UACUGCC (DNA:RNA)
RNA: GGGAGACCGGAAUUCAGAUUGUCCUACUGCCUUAAAUCCCGUCGUAGCCACCA
DNA 1: CAATCTGAATTCCGGTCTCCC
DNA 2: TGGTGGCTACGACGGGATT
B2: CCGGCAC (DNA:RNA)
RNA: B1 RNA with U25C, A26C, C27G, U28G, G29C, C30A
DNA 1: CAATCTGAATTCCGGTCTCCC
DNA 2: TGGTGGCTACGACGGGATT
B3: CUGGUGA (DNA:RNA)
RNA: GGGAGACCGGAAUUCAGAUUGUCCCUGGUGAUUAAAUCCCGUCGUAGCCACCA
DNA 1: CAATCTGAATTCCGGTCTCCC
DNA 2: TGGTGGCTACGACGGGATT
B4: AGGAGUA (DNA:RNA)
RNA: B3 RNA with C25A, U26G, G28A, U29G, G30U
DNA 1: CAATCTGAATTCCGGTCTCCC
DNA 2: TGGTGGCTACGACGGGATT
B5: UAGUAGU (DNA:RNA)
RNA: B1 RNA with C27G, G29A, C30G, C31U
DNA 1: CAATCTGAATTCCGGTCTCCC
DNA 2: TGGTGGCTACGACGGGATT
B6: UCUCUCG (DNA:RNA)
RNA: B1 RNA with A26C, C27U, U28C, G29U, C31G
DNA 1: CAATCTGAATTCCGGTCTCCC
DNA 2: TGGTGGCTACGACGGGATT
B7: ACGUCAA (DNA:RNA)
RNA: B3 RNA with C25A, U26C, G28U, U29C, G30A
DNA 1: CAATCTGAATTCCGGTCTCCC
DNA 2: TGGTGGCTACGACGGGATT
B8: UUCCUAC (DNA:RNA)
RNA: B1 RNA with A26U, U28C, G29U, C30A
DNA 1: CAATCTGAATTCCGGTCTCCC
DNA 2: TGGTGGCTACGACGGGATT
B9: GAAAACG (DNA:RNA)
RNA: B1 RNA with U25G, C27A, U28A, G29A, C31G
DNA 1: CAATCTGAATTCCGGTCTCCC
DNA 2: TGGTGGCTACGACGGGATT
B10: CGGCUUG (DNA:RNA)
RNA: B3 RNA with U26G, G28C, G30U, A31G
DNA 1: CAATCTGAATTCCGGTCTCCC
DNA 2: TGGTGGCTACGACGGGATT
B11: GGGGGGC (DNA:RNA)
RNA: B3 RNA with C25G, U26G, U29G, A31C
DNA 1: CAATCTGAATTCCGGTCTCCC
DNA 2: TGGTGGCTACGACGGGATT
B12: GUCGGCU (DNA:RNA)
RNA: B1 RNA with U25G, A26U, U28G, C31U
DNA 1: CAATCTGAATTCCGGTCTCCC
DNA 2: TGGTGGCTACGACGGGATT
B13: AGGCUUG (DNA:RNA)
RNA: B3 RNA with C25A, U26G, G28C, G30U, A31G
DNA 1: CAATCTGAATTCCGGTCTCCC
DNA 2: TGGTGGCTACGACGGGATT
B14: CCCCGGC (DNA:RNA)
RNA: B1 RNA with U25C, A26C, U28C, C30G
DNA 1: CAATCTGAATTCCGGTCTCCC
DNA 2: TGGTGGCTACGACGGGATT
B15: ACCAGGC (DNA:RNA)
RNA: B1 RNA with U25A, A26C, U28A, C30G
DNA 1: CAATCTGAATTCCGGTCTCCC
DNA 2: TGGTGGCTACGACGGGATT
B16: GUCCGGC (DNA:RNA)
RNA: B1 RNA with U25G, A26U, U28C, C30G
DNA 1: CAATCTGAATTCCGGTCTCCC
DNA 2: TGGTGGCTACGACGGGATT
B17: GGGCUUG (DNA:RNA)
RNA: B3 RNA with C25G, U26G, G28C, G30U, A31G
DNA 1: CAATCTGAATTCCGGTCTCCC
DNA 2: TGGTGGCTACGACGGGATT
B18: AGGAGGC (DNA:RNA)
RNA: B3 RNA with C25A, U26G, G28A, U29G, A31C
DNA 1: CAATCTGAATTCCGGTCTCCC
DNA 2: TGGTGGCTACGACGGGATT
B19: CACCGGC (DNA:RNA)
RNA: B1 RNA with U25C, U28C, C30G
DNA 1: CAATCTGAATTCCGGTCTCCC
DNA 2: TGGTGGCTACGACGGGATT
B20: GGCUUGU (DNA:RNA)
RNA: B3 RNA with C25G, U26G, G27C, G28U, A31U
DNA 1: CAATCTGAATTCCGGTCTCCC
DNA 2: TGGTGGCTACGACGGGATT
B21: GUCGGGC (DNA:RNA)
RNA: B3 RNA with C25G, G27C, U29G, A31C
DNA 1: CAATCTGAATTCCGGTCTCCC
DNA 2: TGGTGGCTACGACGGGATT
B22: GUGGAAC (DNA:RNA)
RNA: B3 RNA with C25G, U29A, G30A, A31C
DNA 1: CAATCTGAATTCCGGTCTCCC
DNA 2: TGGTGGCTACGACGGGATT
B23: CAAUUGA (DNA:RNA)
RNA: B3 RNA with U26A, G27A, G28U
DNA 1: CAATCTGAATTCCGGTCTCCC
DNA 2: TGGTGGCTACGACGGGATT
B24: GGUCCAG (DNA:RNA)
RNA: GGGAGACCGGAAUUCAGAUUGUCCGGUCCAGUUAAAUCCCGUCGUAGCCACCA
DNA 1: CAATCTGAATTCCGGTCTCCC
DNA 2: TGGTGGCTACGACGGGATT
B25: GCCCCAG (DNA:RNA)
RNA: B24 RNA with G26C, U27C
DNA 1: CAATCTGAATTCCGGTCTCCC
DNA 2: TGGTGGCTACGACGGGATT
B26: CAUGAAU (DNA:RNA)
RNA: B3 RNA with U26A, G27U, U29A, G30A, A31U
DNA 1: CAATCTGAATTCCGGTCTCCC
DNA 2: TGGTGGCTACGACGGGATT
B27: AAUACGG (DNA:RNA)
RNA: B24 RNA with G25A, G26A, C28A, A30G
DNA 1: CAATCTGAATTCCGGTCTCCC
DNA 2: TGGTGGCTACGACGGGATT
B28: CUGUACC (DNA:RNA)
RNA: B3 RNA with G28U, U29A, G30C, A31C
DNA 1: CAATCTGAATTCCGGTCTCCC
DNA 2: TGGTGGCTACGACGGGATT
B29: AGCUGAC (DNA:RNA)
RNA: B1 RNA with U25A, A26G, C30A
DNA 1: CAATCTGAATTCCGGTCTCCC
DNA 2: TGGTGGCTACGACGGGATT
B30: AUGUUGU (DNA:RNA)
RNA: B3 RNA with C25A, G28U, A31U
DNA 1: CAATCTGAATTCCGGTCTCCC
DNA 2: TGGTGGCTACGACGGGATT
B31: AUGUGUA (DNA:RNA)
RNA: B3 RNA with C25A, G28U, U29G, G30U
DNA 1: CAATCTGAATTCCGGTCTCCC
DNA 2: TGGTGGCTACGACGGGATT
B32: AUGUUCG (DNA:RNA)
RNA: B3 RNA with C25A, G28U, G30C, A31G
DNA 1: CAATCTGAATTCCGGTCTCCC
DNA 2: TGGTGGCTACGACGGGATT
B33: AUGGAUG (DNA:RNA)
RNA: B3 RNA with C25A, U29A, G30U, A31G
DNA 1: CAATCTGAATTCCGGTCTCCC
DNA 2: TGGTGGCTACGACGGGATT
B34: GUCCAUG (DNA:RNA)
RNA: B24 RNA with G26U, U27C, C29A, A30U
DNA 1: CAATCTGAATTCCGGTCTCCC
DNA 2: TGGTGGCTACGACGGGATT
B35: AUGGAGA (DNA:RNA)
RNA: B3 RNA with C25A, U29A
DNA 1: CAATCTGAATTCCGGTCTCCC
DNA 2: TGGTGGCTACGACGGGATT
B36: ACCAUGU (DNA:RNA)
RNA: B3 RNA with C25A, U26C, G27C, G28A, A31U
DNA 1: CAATCTGAATTCCGGTCTCCC
DNA 2: TGGTGGCTACGACGGGATT
B37: AUGUCCG (DNA:RNA)
RNA: B3 RNA with C25A, G28U, U29C, G30C, A31G
DNA 1: CAATCTGAATTCCGGTCTCCC
DNA 2: TGGTGGCTACGACGGGATT
B38: CCAUGUA (DNA:RNA)
RNA: B3 RNA with U26C, G27A, G28U, U29G, G30U
DNA 1: CAATCTGAATTCCGGTCTCCC
DNA 2: TGGTGGCTACGACGGGATT
B39: AUGGAUC (DNA:RNA)
RNA: B3 RNA with C25A, U29A, G30U, A31C
DNA 1: CAATCTGAATTCCGGTCTCCC
DNA 2: TGGTGGCTACGACGGGATT
B40: AUGUUUG (DNA:RNA)
RNA: B3 RNA with C25A, G28U, G30U, A31G
DNA 1: CAATCTGAATTCCGGTCTCCC
DNA 2: TGGTGGCTACGACGGGATT
B41: AUGUAUA (DNA:RNA)
RNA: B3 RNA with C25A, G28U, U29A, G30U
DNA 1: CAATCTGAATTCCGGTCTCCC
DNA 2: TGGTGGCTACGACGGGATT

These binders were tested against T1, RBFOX1 RRM RbFoxmut (Fox-RRM*) (assay: EMSA; HiTS-Eq, 1 nM pool, 10 min; buffer printed only for the single-RNA assays: 10 mM Tris pH 7.5, 150 mM NaCl, 3.4 mM EDTA, 0.001% NP-40, 30 C). Conditions: tags: His6 N-terminal (pET28a); label: 5' 32P.
Summary of the method: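 Purified RbFox RRM, wild type or mutant, was incubated for 10 min in 50 µL with 1 nM of a 5′-radiolabelled RNA pool carrying 7 randomized nucleotides, whose flanks were annealed to DNA oligonucleotides, over a series of increasing protein concentrations. Unbound RNA was resolved on 8% native PAGE, cut out, reverse-transcribed, barcoded by PCR and sequenced on an Illumina HiSeq 2500. Relative association constants were derived from changes in read counts for each RNA species versus the control reaction and normalised to the cognate motif.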

Row | Binder | binding signal
1 | B1 | 0.217 KA relative to UGCAUGU
2 | B2 | 0.0571 KA relative to UGCAUGU
3 | B3 | 0.0924 KA relative to UGCAUGU
4 | B4 | 0.168 KA relative to UGCAUGU
5 | B5 | 0.121 KA relative to UGCAUGU
6 | B6 | 0.0757 KA relative to UGCAUGU
7 | B7 | 0.0727 KA relative to UGCAUGU
8 | B8 | 0.0836 KA relative to UGCAUGU
9 | B9 | 0.0811 KA relative to UGCAUGU
10 | B10 | 0.431 KA relative to UGCAUGU
11 | B11 | 0.0893 KA relative to UGCAUGU
12 | B12 | 0.116 KA relative to UGCAUGU
13 | B13 | 0.388 KA relative to UGCAUGU
14 | B14 | 0.0573 KA relative to UGCAUGU
15 | B15 | 0.0949 KA relative to UGCAUGU
16 | B16 | 0.116 KA relative to UGCAUGU
17 | B17 | 0.371 KA relative to UGCAUGU
18 | B18 | 0.118 KA relative to UGCAUGU
19 | B19 | 0.0862 KA relative to UGCAUGU
20 | B20 | 0.359 KA relative to UGCAUGU
21 | B21 | 0.0929 KA relative to UGCAUGU

Row | Binder | binding signal
22 | B22 | 0.112 KA relative to UGCAUGU
23 | B23 | 0.0875 KA relative to UGCAUGU
24 | B24 | 0.0861 KA relative to UGCAUGU
25 | B25 | 0.117 KA relative to UGCAUGU
26 | B26 | 0.114 KA relative to UGCAUGU
27 | B27 | 0.0866 KA relative to UGCAUGU
28 | B28 | 0.137 KA relative to UGCAUGU
29 | B29 | 0.109 KA relative to UGCAUGU
30 | B30 | 0.245 KA relative to UGCAUGU
31 | B31 | 0.364 KA relative to UGCAUGU
32 | B32 | 0.412 KA relative to UGCAUGU
33 | B33 | 0.64 KA relative to UGCAUGU
34 | B34 | 0.151 KA relative to UGCAUGU
35 | B35 | 0.139 KA relative to UGCAUGU
36 | B36 | 0.102 KA relative to UGCAUGU
37 | B37 | 0.14 KA relative to UGCAUGU
38 | B38 | 0.2 KA relative to UGCAUGU
39 | B39 | 0.298 KA relative to UGCAUGU
40 | B40 | 0.626 KA relative to UGCAUGU
41 | B41 | 0.23 KA relative to UGCAUGU
